# Laboratory results reported in PubChem BioAssay.
# Values joined by “and” are separate entries in the source; they are usually repeats but may differ in a detail not shown here. Equal entries are not always repeated. Records with an inconclusive call do not appear. Active and inactive are the calls of the source.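 How the source made its calls, unless noted: active means z-score of at least 1.8 in each of two replicates, scored against plate mean and spread of sample wells; inactive means the rest.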
# Columns and labels:
# [1] = Wnt pathway potentiators raising nuclear beta-catenin – imaging, WNT3A-conditioned medium, mouse C2C12, NPC library, primary screen (AID 1117326; in the data active means nuclear beta-catenin stimulation mostly above about 4.2%, no sharp cut-off; inactive means mostly below about 10%; further: reference of the scale not given here); conditions: stronger effect = higher value
# [2] = stimulators of insulin release from INS-1E, primary screen, cell-based, 5 mM glucose, NPC library (AID 1117329;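 active means compound raises insulin release from rat beta cells at 5 mM glucose, no numeric limit stated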; further: reference of the scale not given here); conditions: rat INS-1E insulin secretion, at 10 µM, stronger effect = higher value
# [3] = growth inhibition of GSK3B-pretreated HCT116 cells – cell-based, CellTiter-Glo, 0.2 to 20 µM (AID 1117336;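 active means compounds lowering colon cancer cell viability after pretreatment blocking the GSK3B kinase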); conditions: HCT116 viability after GSK3B inhibitor, at 20 µM, stronger effect = higher value
# [4] = inhibition of endothelial tube formation, primary screen, imaging, VEGF stimulated, CD31 staining, tube area, NPC library (AID 1117340;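 active means compound that reduces growth-factor-driven endothelial tube area in a mixed cell culture, no cutoff stated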); conditions: VEGF-stimulated ADSC/ECFC co-culture, at 10 µM, stronger effect = higher value
# [5] = GLP1 release stimulators, primary, NCI-H716, NPC library (AID 1117341;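 active means compound raises GLP1 secretion from the human gut endocrine cells, with no numeric limit stated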; further: reference of the scale not given here); conditions: NCI-H716 cells, at 10 µM, stronger effect = higher value
# [6] = HCT116 colon cancer cell growth inhibition, primary screen, CellTiter-Glo luminescence, NPC library (AID 1117342;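 active means compounds that lower survival of HCT116 colon cancer cells in the luminescence readout, no numeric limit stated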); conditions: at 20 µM (top of the series)
# [7] = reduced SW480 viability measured with CellTiter-Glo, NPC library, primary (AID 1117343;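 active means compounds that lower viability of the colon cancer cells in the luminescence readout, with no numeric limit stated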); conditions: CellTiter-Glo luminescence; at 20 µM (top of the series) unless noted
# [8] = NPC library primary testing for decreased DLD-1 cell viability via CellTiter-Glo (AID 1117346;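 active means compounds that lower survival of DLD-1 colon cancer cells in the luminescence readout, no cutoff given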); conditions: DLD-1 viability, CellTiter-Glo luminescence; at 20 µM (top of the series)
# [9] = test system: Aerobactin synthetase IucA (Klebsiella pneumoniae); experiment: inhibition of K. pneumoniae IucA enzyme – biochemical, Tocris library, absorbance (AID 1345561; call rule not given here;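 further: 100% = enzyme without compound and 0% = no enzyme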); conditions: purified IucA enzyme assay, absorbance (OD) read-out; stronger effect = lower value;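 tested at 8 µM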
# [10] = viability loss in pontine glioma line – cell-based, SU-DIPG-XIII, MIPE4.0, CellTiter-Glo, qHTS, dose response (AID 1347061; cut-off not given, nearly all actives have AC50 up to about 37 µM;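 further: cells exposed to compound for 48 hours before readout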); conditions: CellTiter-Glo ATP luminescence
# [11] = viability loss in pontine glioma line – cell-based, JHH-DIPG-1, MIPE4.0, CellTiter-Glo, qHTS, dose response (AID 1347062; cut-off not given, nearly all actives have AC50 up to about 27 µM); conditions: JHH-DIPG-1 viability, CellTiter-Glo ATP luminescence
# [12] = growth inhibition of DIPG cells – cell-based, MIPE5.0 library, qHTS (AID 1347068; cut-off not given, nearly all actives have IC50 up to about 30 µM); conditions: SU-DIPG-XXV viability
# [13] = viability loss with induced miR-34 in A549 – imaging, A549 dox-inducible miR-34, nuclei and caspase counts, primary screen (AID 1347080;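 active means compounds whose cell count with miR-34 switched on is under 0.7 times the count with it off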); conditions: A549 miR-34 inducible, Hoechst nuclei count, 48 h
# [14] = galactose survival enhancers in mitochondrial complex I cybrids – cell-based, galactose medium, ATP luminescence, primary screen (AID 1645843); conditions: complex I mutant cybrid cells, 72 h, stronger effect = higher value;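 further: positive z means more ATP and so rescue of galactose-driven cybrid death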
# [15] = P. berghei load reduction in hepatocytes – cell-based, HepG2, luciferase luminescence, HepG2 viability, primary screen (AID 624349; in the data active means parasite load remaining mostly below about 12%, no sharp cut-off; inactive means mostly above about 10%;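 further: 100% = mean of DMSO negative control wells on the same plate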); conditions: P. berghei liver stage in HepG2, luciferase luminescence, concentration not given here; parasite load remaining: stronger effect = lower value; viability: measured here: HepG2 viability without parasites
# [16] = MELAS cybrid and Rieske KO viability enhancers – cell-based, MELAS cybrids, Rieske KO mouse fibroblasts, CellTiter-Glo, primary screen (AID 1508586;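 active means mean z-score across replicates of 1.96 or higher in either the MELAS or the Rieske mutant cell line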;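 further: z relative to plate mean and SD of compound and empty wells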); conditions: low glucose
# [17] = stronger effect = lower value, cell number ratio, induced over uninduced
# [18] = measured here: relative caspase fold change +Dox/-Dox
# [19] = measured here: total cells with miR-34 induction, stronger effect = lower value
# [20] = measured here: total cells without miR-34 induction
# [21] = MELAS cybrid survival, CellTiter-Glo 48 h, stronger effect = higher value
# [22] = Rieske KO mouse fibroblast survival, CellTiter-Glo 72 h
smiles,measurement,setting,value
Cn1ccc2cc3c(cc21)CCN3C(=O)Nc1cccnc1,nuclear beta-catenin stimulation,[1]; at 10 µM,0.8% (inactive)
same,nuclear beta-catenin stimulation,"[1]; stimulation, at 2 µM",-1.3%
same,insulin secretion stimulation,[2],-1.4% (inactive)
same,viability decrease,[3],-4.4% (inactive)
same,tube area decrease,[4],-4.4% (active)
same,GLP1 secretion stimulation,[5],0.1% (inactive)
same,inhibition of viability,[6],24.2% (inactive)
same,viability decrease (inhibition),[7],12.7% (inactive)
same,viability decrease (inhibition),[8],-22.3% (inactive)
same,remaining activity,[9],117% (inactive)
same,AC50,[10],14.8 µM (active)
same,outcome,[11],inactive
same,outcome,[12],inactive
same,fold change,[13]; [17],1.01 (inactive) and 0.974 (inactive)
same,fold change,[13]; [18],1.08 and 0.723
same,cell count,[13]; [19],11100 and 8340
same,cell count,[13]; [20],11000 and 8560
same,z-score,[14],1.23 (inactive) and 0.545 (inactive)
COCCOC(=O)C1=C(C)NC(C)=C(C(=O)OC/C=C/c2ccccc2)C1c1cccc([N+](=O)[O-])c1 (stereo unspecified),parasite load remaining,[15],41.2% (inactive)
same,viability,[15],106%
same,nuclear beta-catenin stimulation,[1]; at 10 µM,2.6% (inactive)
same,nuclear beta-catenin stimulation,"[1]; stimulation, at 2 µM",0.8%
same,insulin secretion stimulation,[2],-0.8% (inactive)
same,viability decrease,[3],77.2% (active)
same,tube area decrease,[4],104% (active)
same,GLP1 secretion stimulation,[5],-1.2% (inactive)
same,inhibition of viability,[6],77% (active)
same,viability decrease (inhibition),[7],87.1% (active)
same,viability decrease (inhibition),[8],86.4% (active)
same,remaining activity,[9],100% (inactive)
same,fold change,[13]; [17],1.33 (inactive) and 0.874 (inactive) and 0.908 (inactive)
same,fold change,[13]; [18],0.592 and 1.2 and 1.19
same,cell count,[13]; [19],2620 and 3270 and 8480
same,cell count,[13]; [20],1970 and 3740 and 9340
same,z-score,[16]; [21],0.948 (inactive) and 0.937 (inactive)
same,z-score,[16]; [22],1.43 and 0.674
same,z-score,[14],-1.04 (inactive) and -0.7 (inactive) and -0.745 (inactive)
O=C(O)Cn1c(C(=O)Nc2nc(-c3ccccc3Cl)cs2)cc2ccccc21,nuclear beta-catenin stimulation,[1]; at 10 µM,0.7% (inactive)
same,nuclear beta-catenin stimulation,"[1]; stimulation, at 2 µM",-0.5%
same,insulin secretion stimulation,[2],0.05% (inactive)
same,viability decrease,[3],104% (active)
same,tube area decrease,[4],47.9% (active)
same,GLP1 secretion stimulation,[5],5.4% (inactive)
same,inhibition of viability,[6],72.1% (active)
same,viability decrease (inhibition),[7],102% (active)
same,viability decrease (inhibition),[8],60.6% (active)
same,remaining activity,[9],99.8% (inactive)
same,fold change,[13]; [17],0.989 (inactive)
same,fold change,[13]; [18],1.35
same,cell count,[13]; [19],8300
same,cell count,[13]; [20],8400
same,z-score,[14],1.2 (inactive)
CC(C)C(=O)c1c(C(C)C)nn2ccccc12,parasite load remaining,[15],83.4% (inactive)
same,viability,[15],97%
same,nuclear beta-catenin stimulation,[1]; at 10 µM,-0.8% (inactive)
same,nuclear beta-catenin stimulation,"[1]; stimulation, at 2 µM",0.4%
same,insulin secretion stimulation,[2],24.5% (active)
same,viability decrease,[3],39.4% (inactive)
same,tube area decrease,[4],-13.6% (inactive)
same,GLP1 secretion stimulation,[5],3.4% (inactive)
same,inhibition of viability,[6],31.8% (inactive)
same,viability decrease (inhibition),[7],5% (inactive)
same,viability decrease (inhibition),[8],1.8% (inactive)
same,remaining activity,[9],110% (inactive)
same,fold change,[13]; [17],1.02 (inactive) and 0.934 (inactive) and 0.944 (inactive)
same,fold change,[13]; [18],0.854 and 0.782 and 0.951
same,cell count,[13]; [19],9930 and 7850 and 8420
same,cell count,[13]; [20],9700 and 8400 and 8930
same,z-score,[16]; [21],1.07 (inactive) and 0.83 (inactive)
same,z-score,[16]; [22],-0.15 and -1.19
same,z-score,[14],0.105 (inactive) and -0.07 (inactive) and 0.255 (inactive)
